RORg inh = inhibitors of mouse ROR gamma transcriptional activity; Potency, µM (doses to about 53.6 µM), for inactives: at the highest dose activity change, negative = inhibition, usual class: inhibitors; P51450; 5.4% of 310,000 active; Drosophila S2 Gal4-RORgamma UAS-luciferase reporter, 20 h; further: potency means the concentration at half of the fitted maximal effect; on the % scale 0 is the no-effect control and ±100 the full control effect; nearly all actives have a fitted effect of over 60% in size
Target sequence (P51450 whole entry, looked up, the tested form may be a part): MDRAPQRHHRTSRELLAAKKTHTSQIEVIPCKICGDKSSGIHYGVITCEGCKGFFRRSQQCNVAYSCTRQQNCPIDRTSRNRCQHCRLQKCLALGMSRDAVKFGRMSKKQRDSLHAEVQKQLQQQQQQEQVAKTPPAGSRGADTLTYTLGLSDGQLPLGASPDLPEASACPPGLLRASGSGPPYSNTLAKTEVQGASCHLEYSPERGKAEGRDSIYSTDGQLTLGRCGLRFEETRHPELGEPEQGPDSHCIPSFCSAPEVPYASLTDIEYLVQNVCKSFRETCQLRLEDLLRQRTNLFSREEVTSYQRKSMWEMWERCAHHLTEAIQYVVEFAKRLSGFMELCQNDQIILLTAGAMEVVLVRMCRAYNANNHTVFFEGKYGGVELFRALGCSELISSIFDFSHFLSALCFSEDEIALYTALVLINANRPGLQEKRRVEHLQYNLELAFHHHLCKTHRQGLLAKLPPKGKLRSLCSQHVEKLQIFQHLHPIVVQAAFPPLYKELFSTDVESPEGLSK
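Luminescence from a UAS-regulated Photinus luciferase reporter in stably transfected Drosophila Schneider cells is measured; decreased signal marks ROR gamma inhibition. Fusion expression is induced by 700 uM copper sulfate for 20 hr.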
Giardia killer = Giardia lamblia killing | Giardia lamblia trophozoite viability | activity change, % at 7.66 µM, hits read low | 0.15% of 340,000 active; in the data active means activity change below about -80%; inconclusive means between about -30% and that limit;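 further: parasites exposed to compound for two days anaerobically before the ATP read; on the % scale 0 is the no-effect control and ±100 the full control effect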
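Trophozoites 100 cells/well + cpd; 48 hrs, 37 deg C, anaerobic. ATPLite 1-Step added, 15-30 min RT, luminescence read (ATP-based viability).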
ELG1 DNA repair = inhibitors of ELG1-dependent DNA repair in HEK293T cells; HEK293T ELG1-luciferase reporter, luminescence, 16 h; DNA damage induced by 5-fluorouridine; Potency, µM (series often up to 46.1 µM), inactives show at the top dose activity change, negative = inhibition, most hits filed as inhibitors; AID 504467; 2.3% of 330,000 active; further: potency means the concentration at half of the fitted maximal effect; on the % scale 0 is the no-effect control and ±100 the full control effect; nearly all actives have a fitted effect of over 55% in size
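Reporter activity after DNA damage by 5-fluorouridine is monitored. Compound-treated cells incubate 16 hr at 37 °C, then ONE-Glo is added for 30 min before luminescence reading.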
p53 reactivation = restores transcriptional activity of mutant p53 | H1299 p53-A138V BP100-luciferase reporter, luminescence, 24 h | Potency, µM (series often up to 92.2 µM), inactives show top-dose activity change, positive = activation, most hits filed as activators | 0.063% of 320,000 active | AID 504706; further: potency means the concentration at half of the fitted maximal effect; % of control where 0% means no effect; nearly all actives have a fitted effect of over 45% in size
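H1299 (p53-null), stable ts p53-A138V + BP100-Luc; 1000 cells/well, Opti-MEM/10% FBS; cpd 4 pt, 1:5; 24 h, 37 deg C, 5% CO2; detection reagent 10 min RT; luminescence.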
BRCA1 expr up = activators of BRCA1 expression; 1.1% of 380,000 active; Potency, µM (doses to about 46.1 µM), inactives show at the highest dose activation, actives largely listed as activators; AID 624202; MCF7-BRCA1-FFLuc reporter, luminescence, 48 h; response scale: scaled: vehicle 0%, 10 µM genistein 100%; further: potency means the concentration at half of the fitted maximal effect; nearly all actives have a fitted effect of over 80% in size
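Activators of BRCA1 expression were detected as increased firefly luciferase luminescence in engineered MCF7 cells after 48 h compound incubation. Signals were scaled to genistein 10 microM as full activation.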
Gal4-VP16 FLuc = Gal4-VP16 reporter inhibition counter-screen | Drosophila S2 Gal4-VP16 UAS-luciferase, luminescence, 20 h | Potency, µM (series often up to 53.6 µM), without a hit: top-dose activity, negative = inhibition, most hits filed as inhibitors | 3.5% of 310,000 active;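 further: Gal4-VP16 expression switched on by copper sulfate through the metallothionein promoter; potency means the concentration at half of the fitted maximal effect; on the % scale 0 is the no-effect control and ±100 the full control effect; nearly all actives have a fitted effect of over 50% in size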
The depositor's hits bear a star; ? = inconclusive; / = not tested or not shown; [ ] = remark or other dose. An excerpt weighted towards active compounds, which were near 7.6% of everything screened. Unless noted, the call rests on the fitted dose curve; in most records, active means well fitted curve in the direction sought with a large enough effect; inconclusive means small, poorly fitted or top-dose-only effect, or another doubt; inactive means no such curve, though single readings can be large; an effect the other way counts as inactive or inconclusive.

SMILES	RORg inh	Giardia killer	ELG1 DNA repair	p53 reactivation	BRCA1 expr up	Gal4-VP16 FLuc
CC(=O)Nc1ccc2nc(SCCOc3ccccc3)sc2c1	/	/	/	/	-0.1%	/
COc1cc(/C=N/Nc2nc(N3CCCC3)nc(N3CCCC3)n2)ccc1O	-40.0%	12.5	?	-3.5%	-14.1%	7.7%
Cc1nc(-c2ccc(Cl)cc2)sc1C1(C)CC(c2cccnc2)=NO1 (centres undefined)	-10.5%	-2.9	?	12.1%	?	-7.5%
CCCOC(=O)Nc1nc2ccccc2o1	14.1µM*	-14.5	?	11.7%	51.9%	?
CCCCCCCNC(=O)CC(NS(=O)(=O)c1ccc(NC(C)=O)cc1)C(C)C (centres undefined)	?	8.2	-5.1%	-9.1%	-22.8%	1.0%
COc1ccccc1NC(=O)Nc1ccc(S(=O)(=O)Nc2onc(C)c2C)cc1	/	-6.2	14.4%	4.9%	-21.4%	/
O=C(OCC(=O)N(Cc1ccccc1)Cc1ccccc1)c1ccccc1O	/	2.0	4.3%	5.4%	13.7%	/
Cc1c(N/N=C(\C#N)C(=O)c2ccc(Cl)cc2)c(=O)n(-c2ccccc2)n1C	7.08µM*	-18.1	11.5%	17.6%	-93.8%	3.55µM*
COCCOC(=O)C1=C(C)NC2=C(C(=O)CC(C)(C)C2)C1c1ccc(N(C)C)cc1 (centres undefined)	-17.8%	6.5	17.5%	5.7%	-4.7%	0.6%
O=[N+]([O-])c1ccc2c(c1)c1ccccc1n2CCO	12.4%	-0.2	1.9%	-4.0%	18.5%	-1.1%
CC1Sc2ccc(S(=O)(=O)N3CCC(C(=O)N(C)Cc4ccccc4)CC3)cc2NC1=O (centres undefined)	?	1.6	7.3µM*	-1.0%	-24.1%	?
COc1ccc(C(=O)Nc2ccc3nc(N4CCOCC4)sc3c2)cc1OC	/	13.9	?	9.7%	-23.6%	/
Cc1cc(C(=O)N/N=C/c2ccc[nH]2)no1	10µM*	-3.1	?	9.0%	25.7%	11.2µM*
O=C(c1cc(COc2ccc(F)cc2F)on1)N1CCSCC1	13.0%	6.3	?	6.3%	7.94µM*	-10.3%
Cc1cccc(Nc2ccc([N+](=O)[O-])cn2)c1	?	11.7	?	?	11.2µM*	-6.3%
CC(=O)Oc1ccc(-c2cc3ccccc3oc2=O)cc1	/	0.8	/	/	12.6µM*	/
COC(=O)c1c(C(=O)OC)c2cc(C(=O)c3ccccc3)ccn2c1Cl	?	1.4	25.9µM*	-14.7%	-35.2%	-1.2%
CN(C(=O)CSc1ncnc2sccc12)C1CCCCC1	/	-2.7	?	?	3.98µM*	/
CCOC(=O)c1cc(CC)sc1/N=C/C1C(=O)CC(C)(C)CC1=O	9.2%	-3.0	-1.1%	4.8%	-0.5%	-1.3%
Cc1ccc(-c2csc(N3CCN(c4cc5c(cc4Cl)nc(C)n5CCN4CCCCC4)CC3)n2)cc1	11.2µM*	9.3	-2.0%	/	-13.3%	?
O=C(NCCc1ccccc1)C(c1cccs1)N(C(=O)CCl)c1ccc(Cl)cc1 (centres undefined)	?	2.8	18.4µM*	-21.7%	-105.9%	?
O=C(CN1CCN(S(=O)(=O)c2ccccc2)CC1)Nc1cccc(C(F)(F)F)c1	0.0%	-1.2	?	-17.7%	-47.4%	?
Cc1cccc(NC(=S)N2CCN(c3ccccc3)CC2)c1	10µM*	-11.9	5.6%	-0.2%	15.9%	?
Cc1ccc(-n2c(C)cc(/C=N/NC(N)=S)c2C)cc1	2.82µM*	-27.6	?	17.4%	-15.4%	4.47µM*
Cc1ccc(/C=N/NC(=O)c2ccc(-c3ccccc3)cc2)o1	12.6µM*	-1.9	1.5%	-1.6%	-23.7%	?
SMILES	RORg inh	Giardia killer	ELG1 DNA repair	p53 reactivation	BRCA1 expr up	Gal4-VP16 FLuc
Cc1ccc(NC(=O)Cn2ncc(Cl)c(Cl)c2=O)cc1S(=O)(=O)N1CCCCC1	/	6.5	14.6µM*	-27.4%	-86.0%	/
Cc1cccc(/C(N)=N/OC(=O)c2ccncc2)c1	7.08µM*	7.9	?	?	13.4%	?
Cc1ccc(SC/C(O)=C(\C#N)c2nc3ccccc3n2C)cc1	7.94µM*	8.4	?	23.8%	12.6µM*	6.31µM*
Cc1cccc(N2CCN(C(=O)CCNS(=O)(=O)c3ccc4c(c3)CCC(=O)N4)CC2)c1C	-0.1%	0.0	11.2µM*	-14.0%	-61.3%	-9.8%
Cc1cccc(N2CCN(C(=O)CNC(=O)Cc3ccccc3)CC2)c1C	/	16.4	?	5.1%	-28.5%	/
Nc1nc(NCCO)nc(N2CCCCCC2)c1[N+](=O)[O-]	12.9%	-15.2	-2.3%	1.4%	14.4%	1.5%
CC1(C(=O)N2Cc3ccccc3C2)CCN1C(=O)C1(c2ccc(Cl)cc2)CC1 (centres undefined)	/	/	/	/	-25.8%	/
O=C(Nc1cccc2cccnc12)c1cccs1	/	-22.1	/	/	-44.4%	/
O=C(CN1C2=NCCN2c2ccccc21)N1CCOCC1	-14.2%	17.1	/	/	12.1%	-4.0%
O=C(CCN1C(=O)/C(=C/c2ccc(F)cc2)SC1=S)Nc1cccnc1	15.6%	-5.2	-2.9%	-2.7%	-14.8%	2.5%
Cc1nc2c3ccccc3nc(NNC(=O)CCC(=O)NCCC(C)C)n2n1	-4.1%	-21.2	8.1%	2.6%	-17.3%	3.0%
N/C(=N\OC(=O)c1ccncc1)c1cccc([N+](=O)[O-])c1	7.1%	9.8	?	-8.6%	7.94µM*	-1.0%
Cc1cccc(/C=N/c2sc3c(c2C#N)CCN(Cc2ccccc2)C3)c1O	22.2%	16.0	-0.8%	-2.5%	-22.3%	?
C=CCCC1CN(Cc2ccco2)S(=O)(=O)c2c(F)cccc2O1 (centres undefined)	/	5.8	/	/	-1.6%	/
N#Cc1ccccc1Sc1ccccc1C(=O)OCC(=O)NC12CC3CC(CC(C3)C1)C2	38.5%	-22.5	20.6µM*	1.5%	-35.9%	?
COc1cc2nc(N(CCCN(C)C)C(=O)c3ccc(S(=O)(=O)N4CCc5ccccc5C4)cc3)sc2cc1OC	/	-11.0	0.0%	5.5%	-28.4%	/

Bioassay records from PubChem.
